Test results reported in PubChem BioAssay AID2314 (National Center for Advancing Translational Sciences (NCATS), 2010).
About 37,000 (12%) of roughly 300,000 compounds were called active. What follows is part of a selection rich in actives, with near analogues and random picks from the rest. A number with no mark means an inactive call. No stated cut-off is given here; in the data, active means max response mostly above about 13% (no sharp cut-off); inactive means mostly below about 14%.

assay: Cycloheximide Counterscreen for Small Molecule Inhibitors of Shiga Toxin; conditions: cell reporter, cycloheximide protein synthesis inhibition counterscreen; hits give high values; further: read at 38.3 µM for the half of the compounds with a filed dose; 0% is about no effect

| SMILES | max response |
| --- | --- |
| CNC(=O)C(=O)N/N=C/c1ccccn1 | 6.76% |
| CC(=O)Oc1c(C(=O)c2nnc(C)o2)c(=O)n(Cc2ccccc2)c2ccccc12 | -0.619% |
| Cc1ccc2c(c1)C1CN(C)CCC1N2C(=S)Nc1ccc(Cl)cc1Cl (configuration not stated) | -1.23% |
| CCOC(=O)/C(C#N)=C/c1ccc(OCC(=O)Nc2ccccc2)c(OC)c1 | 22.6% (active) |
| O=C(NCCCN1CCOCC1)c1cc2c(s1)CCC2 | 15.4% (active) |
| COc1ccc(S(=O)(=O)Nc2ccc3oc(C)c(C(C)=O)c3c2)cc1 | -0.324% |
| CC[n+]1c(C)n(-c2ccccc2)c2ccc(NC(C)=O)cc21 | 8.88% |
| COc1cc2c(cc1OC)C(C)N(S(=O)(=O)c1cnc(Cl)c(Cl)c1)CC2 (configuration not stated) | 11.2% |
| O=S(=O)(NC1CC1)c1ccc2c3c(cccc13)CC2 | -1.96% |
| CC(=O)NC(=S)Nc1ccc(NC(=O)c2cccnc2)cc1 | 1.22% |
| COc1ccc(O)c(/C=N/N=C/c2cccc([N+](=O)[O-])c2)c1 | -1.21% |
| CCOc1ccc(C(=O)Nc2ccc(CN3CCOCC3)cc2)cc1Cl | 6.5% |
| CCc1ccccc1OCC(=O)Nc1ccc2c(c1)OCCO2 | 35.2% (active) |
| Cc1noc(C)c1-c1ccc2ncnc(NC(C)c3ccco3)c2c1 (configuration not stated) | 14.8% |
| COCc1cc(=O)oc2cc(NS(=O)(=O)c3ccc(C)cc3)ccc12 | 2.21% |
| CC(=O)Nc1cccc(NC(=O)c2ccc3c(c2)CCN3S(C)(=O)=O)c1 | 2.48% |
| CCS(=O)(=O)c1ccc2oc(SCC(=O)N3c4ccccc4CC3C)nc2c1 (configuration not stated) | -5.84% |
| CCOc1cc(C2C(C(=O)c3ccco3)=C(O)C(=O)N2Cc2ccccc2)ccc1O (configuration not stated) | 4.82% |
| COc1cc(C)cc(CN2CCC(Cc3ccccc3)CC2)c1O | -8.91% |
| O=C(CN1C(=O)C2C3C=CC(C3)C2C1=O)Nc1nc(-c2ccccn2)cs1 (configuration not stated) | -1.06% |
| COc1ccccc1C(=O)NC(=S)NC12CC3CC(CC(C3)C1)C2 | 13.4% |
| Cc1cc(NC(=O)COc2ccc(Cl)cc2Cl)n(CCC#N)n1 | 43.5% (active) |

| SMILES | max response |
| --- | --- |
| COC(=O)c1cccc(N(C(=O)CNC(=O)c2cccs2)C(C(=O)NCC2CCCO2)c2ccc(OC)c(OC)c2)c1 (configuration not stated) | -3.34% |
| C/C(=N\NC(=O)CNc1cccc2ccccc12)c1ccc(Br)s1 | -2.1% |
| Cc1cccc(C)c1NC(=O)c1ccc(CN2CCc3ccccc3C2)cc1 | -1.05% |
| Cc1c(C(=O)N2CCOCC2)[nH]c2ccc(OCc3ccccc3)cc12 | 0.995% |
| COc1cc(/C=C2\CCCc3c2nc2ccccc2c3C(=O)O)cc(Cl)c1O | 4.53% |
| O=C1C(=O)N(CCCO)C(c2ccccc2)/C1=C(\O)c1ccc(Br)cc1 (configuration not stated) | 0.724% |
| CCc1nnc(NC(=O)CCC(=O)N2CCN(c3cc(C)ccc3C)CC2)s1 | -5.72% |
| CCOc1cc2[nH]c(=S)n(Cc3ccc(C(=O)N4CCN(C)CC4)cc3)c(=O)c2cc1OCC | -1.74% |
| CC(NCc1ccccc1OC1CCCC1)c1ccccc1 (configuration not stated) | -1.87% |
| CC(=O)c1ccc(NC(=O)CCc2nnc3ccc(NCc4ccco4)nn23)cc1 | 40.6% (active) |
| O=C(NCCN1CCCC(O)C1)c1cc(COc2c(F)cccc2F)on1 (configuration not stated) | 9.93% |
| O=C(c1cncc(Br)c1)N1CCN(c2ccc([N+](=O)[O-])cc2)CC1 | -2.1% |
| CCOC(=O)[C@@H]1[C@H]2COc3cc(OC)ccc3[C@@H]2N2C(=O)N(c3cccc(C)c3)C(=O)[C@@]12C | -1.45% |
| C=CCn1c2ccccc2c2nnc(SCc3[nH]c(=O)[nH]c3C(=O)CCCCC(=O)OCC)nc21 | 2.1% |
| Cc1ccc(NC(=O)N2CCSc3ccccc32)cc1 | 21.8% (active) |
| Cc1sc2ncn(CC(=O)NCCN(C)C)c(=O)c2c1S(=O)(=O)N1CCC(C)CC1 | 7.86% |
| Cc1cc2cc(CNC(=O)c3cccs3)ccc2[nH]1 | 24.1% (active) |
| CC1=C(C(=O)OC2CCCCC2)C(c2cccnc2)n2ncnc2N1 (configuration not stated) | -3.65% |
| CCOC(=O)c1cnc(SCc2nc(N)nc(Nc3ccc(OC)cc3)n2)nc1N | 19.8% |
| Cc1cc(C)nc(Nc2ncn[nH]2)n1 | -1.33% |
| O=C1N=C(N2CCCC2)S/C1=C\c1cccc(Br)c1 | 20.2% (active) |
| COc1cc(CNCc2ccc(OC)c3ccccc23)cc(OC)c1OC | -1.1% |

| SMILES | max response |
| --- | --- |
| CCOC(=O)c1c(NC(=O)Cn2nc(C(F)(F)F)cc2C)sc2c1CCC2 | 4.3% |
| O=C(c1nnc(-c2ccc(Cl)cc2)o1)C1CCCC1 | 15.5% (active) |
| c1ccc(-n2nc3ccccc3n2)cc1 | 10.4% |
| O=C(O)c1ccc(COCC(F)(F)F)cc1 | -3.85% |
| COC(=O)c1ccc(NC(=O)C23CC4CC(C2)CC(n2cnc(Cl)n2)(C4)C3)cc1 | 3.9% |
| Cc1ccc(NC(=O)CN(C)CC(=O)Nc2cccc(F)c2)cc1[N+](=O)[O-] | -3.93% |
| O=C(N/C(=C\c1ccc(F)cc1)C(=O)N1CCCCCC1)c1ccccc1 | -2.25% |
| CCc1cc(C(c2ccccc2OC)N2CCOCC2)c(NC(=O)c2ccccc2)s1 (configuration not stated) | 12.9% |
| C=CCN(C(=O)Nc1ccc2c(c1)nc(C)n2C)c1ccccc1 | 32.3% (active) |
| CC1CN(c2nc(-c3ccccc3)nnc2-c2ccccc2)CC(C)O1 (configuration not stated) | -4.84% |
| Clc1ccc(-c2nc3ccccn3c2CN2CCSCC2)cc1 | 12.2% |
| Cc1ccc(N(Cc2ccc(C(=O)Nc3ccccc3C(=O)NCc3ccco3)cc2)S(C)(=O)=O)cc1C | -1.16% |
| COc1ccc(S(=O)(=O)NC(C)C(=O)Nc2cccc([N+](=O)[O-])c2)cc1 (configuration not stated) | 5.76% |
| Cc1cc(C(=O)NNC(=O)CCC2CCCCC2)c(C)o1 | -7.16% |
| COc1cccc(N(C(=O)CNC(=O)c2ccco2)C(C(=O)NC2CCCCC2)c2cccnc2)c1 (configuration not stated) | -2.98% |
| COc1ccc(-c2nn(-c3ccccc3)cc2C(=O)Nc2nccs2)cc1OC | -1.49% |
| CCn1c(SCC(=O)c2ccc(Cl)s2)nnc1-c1cccs1 | 24.2% (active) |
| CC1CN(C(=S)Nc2ccccc2F)CC(C)O1 (configuration not stated) | 1.94% |
| O=C(Cn1c(-c2cscn2)nc2ccccc21)Nc1ccc(Cl)cc1 | -2.37% |
| CCSc1nsc(NC(=O)Nc2cccc(C(C)=O)c2)n1 | 47.8% (active) |
| O=C(/C=C/Nc1ccccc1)c1cnc(-c2ccccc2)s1 | 1.67% |
| Cn1c(=NC(=O)CSCC(=O)N2CCCCC2)sc2ccccc21 | 2.51% |

| SMILES | max response |
| --- | --- |
| O=C(C1CCCN(S(=O)(=O)c2ccc([N+](=O)[O-])cc2)C1)N1CCCCC1 (configuration not stated) | 1.11% |
| CCc1cc(CNC(=O)CC2C(=O)NCCN2Cc2ccccc2C(F)(F)F)on1 (configuration not stated) | -1.48% |
| O=C(C(Cc1ccccc1)n1cccc1)N1CCN(C2CCCCC2)CC1 (configuration not stated) | -4.26% |
| COc1ccc(C(=O)N[C@H](C(=O)NCc2ccccc2)C(C)C)cc1 | 1.24% |
| O=C(Nc1ccncc1)c1c(F)cccc1F | 14.2% |
| O=C(CN1CCN(c2ccc(F)cc2)CC1)Nc1cccc(C(F)(F)F)c1 | 11.8% |
| COc1ccc(/C=C/CN2CCCC(C(=O)c3cc(F)ccc3F)C2)cc1 (configuration not stated) | 4.59% |
| COc1ccc2nc(Nc3nc(-c4ccncc4)cs3)sc2c1 | 21.5% |
| Cc1cccc(C2=N/C(=C/c3cccs3)C(=O)O2)c1 | 29.6% (active) |
| COc1ccc2[nH]c(C(=O)Nc3ccccc3Cl)cc2c1 | 36.2% (active) |
| CN(C)c1ccc(/C=C/C(=O)c2ccc(O)cc2)cc1[N+](=O)[O-] | 61.3% (active) |
| O=C(Nc1ccc(Cl)cc1)c1ccsn1 | 50.1% (active) |
| O=C(NC1CC1)c1ccc(-c2ccccc2)cc1 | 42.7% (active) |
| N#Cc1ccc(N2Cc3ccccc3/C2=N/C(=O)Nc2ccc(Cl)cc2)cc1 | 15% |
| Brc1ccc(-c2csc(N/N=C/c3ccc4c(c3)OCO4)n2)cc1 | 17.6% |
| CCOC(=O)c1c(NC(=O)c2ccc(N3CCOCC3)c([N+](=O)[O-])c2)sc(C)c1C | 1.25% |
| O=C(Nc1ccc(Sc2ccc(Br)cc2)cc1)c1ccco1 | 35.2% (active) |
| CC1C(=O)Nc2ccccc2N1C(=O)c1ccc(F)cc1F (configuration not stated) | 1.08% |
| COc1cc(Cl)c(C)cc1NC(=O)[C@@H]1CCCN1C(=O)c1cccs1 | -0.643% |
| Cc1ccc(C(C(=O)NCC2CCCO2)N(C(=O)c2snc(C(N)=O)c2N)c2ccc(C(C)C)cc2)o1 (configuration not stated) | 8.94% |
| O=C(N/N=C/c1ccc(O)c2ccccc12)c1cccnc1 | 15.4% |
